Sampled rows, rich in hits. Any-hit rate of the full collection: about 2.4%.
D2 antag: D2 dopamine receptor (human) antagonism. HEK293 TREx D2 cells, calcium flux, dopamine EC80. AID 485344. inhibition, % at 10 µM. 340,000 tested, 2% active. P14416; in the data active = inhibition above about 30%; inactive = below that, where a call was filed
Target sequence (P14416 whole entry, looked up): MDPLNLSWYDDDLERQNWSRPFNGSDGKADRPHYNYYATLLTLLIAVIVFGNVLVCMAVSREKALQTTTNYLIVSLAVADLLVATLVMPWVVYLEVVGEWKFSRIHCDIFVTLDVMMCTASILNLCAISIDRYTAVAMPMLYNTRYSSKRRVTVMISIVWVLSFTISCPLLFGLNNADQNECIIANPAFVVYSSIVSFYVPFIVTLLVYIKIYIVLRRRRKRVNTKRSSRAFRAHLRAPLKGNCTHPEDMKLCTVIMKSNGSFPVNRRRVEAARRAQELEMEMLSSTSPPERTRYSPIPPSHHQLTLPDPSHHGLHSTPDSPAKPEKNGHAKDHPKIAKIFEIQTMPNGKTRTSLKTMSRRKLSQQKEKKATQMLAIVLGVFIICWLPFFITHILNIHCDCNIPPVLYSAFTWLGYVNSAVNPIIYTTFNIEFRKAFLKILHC
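Inhibition of EC80 dopamine-driven calcium flux, recorded kinetically, defines activity here; cells are a tetracycline-induced HEK293 T-REx line expressing force-coupled D2.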
D2 ag-1: activates the human D2 dopamine receptor. P14416. DiscoveRx PathHunter D2 beta-arrestin, luminescence, 90 min; 100% = 57 uM dopamine signal. activation, % (concentration not given with the values). 360,000 tested, 0.084% active. AID 624465; in the data active = activation above about 40%
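DiscoveRx PathHunter D2 beta-arrestin cells (2,100/well) attached overnight, then compound-stimulated 90 min at 37 C in HBSS/10 mM HEPES/0.1% Tween-20 buffer; beta-galactosidase complementation read by luminescence after 1 h at ambient temperature. Dopamine 57 uM final (EC100) as control.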
D2 PAM-1: potentiates the human D2 dopamine receptor allosterically | P14416 | DiscoveRx D2 beta-arrestin cells, luminescence, 90 min; 100% = 57 uM dopamine signal | potentiation, % (concentration not given with the values) | 360,000 tested, 0.23% active; in the data active = potentiation above about 50%
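PathHunter beta-arrestin assay in DiscoveRx D2 cells. Compounds were added with an EC20 of dopamine (50 nM final) for 90 min at 37 deg C. Luminescence was read 1 h after detection reagent, with 57 uM dopamine as the EC100 control.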
D2 ag-2: activates the human D2 dopamine receptor | HEK293 T-REx D2 cells, calcium flux agonist mode | 340,000 tested, 0.53% active | AID 485358 | activation, % at 2 µM;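 active = activation over 3 SD above normal in the single-dose calcium agonist read, cut at about 30% in these data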
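Tetracycline-induced HEK293 Trex cells with D2 receptor force-coupled to calcium signaling, plated overnight at 30 C and loaded with no-wash calcium dye. Calcium flux read kinetically for 180 s after compound addition; responses flag agonists.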
D2 PAM-2: D2 dopamine receptor (human) potentiation; P14416; HEK293 T-REx D2, calcium flux, EC20 dopamine potentiation; potentiation, % at 10 µM; 340,000 tested, 0.34% active;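 active = potentiation over 3 SD above the plate norm, cut at about 30% in these data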
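Tetracycline-induced Hek293 Trex D2 cells, force-coupled to calcium, loaded with no-wash calcium dye. Compound added with 180 s kinetic read for agonism, then EC20 dopamine and a further 180 s read for potentiation.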
A number is an active result; 0 = inactive; - = not tested or not shown.

SMILES | D2 antag | D2 ag-1 | D2 PAM-1 | D2 ag-2 | D2 PAM-2
Cc1nonc1OCCN1CCN(c2ccccc2[N+](=O)[O-])CC1 | 53 | 0 | 0 | 0 | 0
CCN(CC)C(=O)COc1ccc2oc(C)c(C(=O)OC(C)C)c2c1 | 30.8 | 0 | 0 | 0 | 0
Cc1ccc(S(=O)(=O)c2cc3ccccc3oc2=O)cc1 | 0 | 0 | 0 | 0 | 0
CCOC(=O)c1cc2c(=O)n3ccccc3nc2n(CCCOC)c1=NC(=O)C(C)(C)C | 0 | 0 | 0 | 32 | 0
Cc1nnc(SCc2cc(=O)oc3cc(O)ccc23)n1Cc1ccccc1 | 30 | 0 | 0 | 0 | 0
CCOC(=O)C1CCCN(S(=O)(=O)c2cc(-c3onc(C)c3C)ccc2OC)C1 (stereo unspecified) | - | - | - | 0 | 0
CCOC(=O)c1c(C)[nH]c(C(=O)Cn2nnc(-c3ccccc3Cl)n2)c1C | 0 | 0 | 0 | 0 | 0
CCCCn1c(N)c(N(CC(C)C)C(=O)c2cccc(OCc3ccccc3)c2)c(=O)[nH]c1=O | 0 | 0 | 0 | 0 | 30.2
CCc1ccc(-c2cn3c(n2)sc2cc(C(=O)NCCc4ccc(OC)cc4OC)ccc23)cc1 | - | - | - | 0 | 0
COc1ccccc1CNC(=O)c1ccc(N2CCCC2)c(NC(=O)NCc2ccc(F)cc2)c1 | - | - | - | 0 | 0
CCCSc1nnc2n(C)c(=O)c3c4c(sc3n12)CCC4 | 40 | 0 | 0 | 0 | 0
COc1ccc(C2Nc3ccccc3C(=O)N2NS(=O)(=O)c2ccccc2)cc1 (stereo unspecified) | 39 | 0 | 0 | 0 | 0
C=C(C)Cn1c(SCC(=O)O)nnc1-c1ccccc1 | 0 | 0 | 0 | 0 | 0
Cc1cccc(C)c1NC(=O)C(c1cccs1)N(Cc1ccco1)C(=O)Cn1nnc2ccccc21 (stereo unspecified) | 0 | 0 | 0 | 0 | 35
CCOc1ccc(C(=O)NCCn2cc(SCC(=O)NCCc3ccc(OC)c(OC)c3)c3ccccc32)cc1 | - | - | - | 0 | 0
COc1ccccc1C1CCN(c2ccc(CO)cc2[N+](=O)[O-])CC1 | 0 | 0 | 0 | 0 | 0
COc1cccc(OCC(O)CN2CCN(c3ccc(Cl)cc3)CC2)c1 (stereo unspecified) | 0 | 0 | 0 | 0 | 0
CC(C)Cn1nc(C(=O)NCc2ccccc2CN2CCCC2)c2ccccc2c1=O | 44.9 | 0 | 0 | 0 | 0
COCCNc1nc(N2CCCCC2)c2cnn(C)c2n1 | 0 | 0 | 0 | 0 | 35.9
CCOC(=O)c1c(C)[nH]c(C(=O)C(C)Sc2ccc(Cl)cc2)c1C (stereo unspecified) | 0 | 0 | 0 | 0 | 32
CC1CCn2c(nc3cc(C(=O)NCc4ccc(OC(C)C)cc4)ccc32)C1 (stereo unspecified) | - | - | - | 0 | 0
CN(C)c1ccnc(Oc2ccc(Cl)cc2)c1C#N | 0 | 0 | 0 | 0 | 42
CNC(=O)c1ccc(-c2sc3nc(N4CCOCC4)c4c(c3c2N)CC(C)(C)OC4)o1 | 40.6 | 0 | 0 | 0 | 0
C[C@@H]1NC(=O)[C@H](CCCN=C(N)N)NC(=O)c2cc([N+](=O)[O-])cc(I)c2OCC[C@@H](C(N)=O)NC1=O | 31.9 | - | - | 0 | 0
O=C(c1ccc(Cl)cc1)N1CCN(c2cccc3[nH]ccc23)CC1 | 0 | 0 | 0 | 0 | 0
SMILES | D2 antag | D2 ag-1 | D2 PAM-1 | D2 ag-2 | D2 PAM-2
CCN(Cc1ccccc1)C(=O)c1cc(-c2ccccc2)n[nH]1 | - | - | - | 0 | 0
Cc1ccc(CNC(=O)CN(c2cc(C)cc(C)c2)S(=O)(=O)c2c(C)noc2C)cc1 | - | - | - | 0 | -
Cc1ccc(NC(=O)C2C3C=CC4(O3)C2C(=O)N(CCCN2CCOCC2)C4C(=O)NC2CCCCC2)cc1Cl (stereo unspecified) | 31.1 | 0 | 0 | 0 | 0
N#Cc1cc2ccc(N3CCOCC3)cc2cc1C#N | 0 | 0 | 69 | 0 | 0
CCn1c(C)nc2cc(C(=O)N/N=C/c3ccc(O)c(O)c3O)ccc21 | 0 | 0 | 0 | 32 | 0
O=C(N/N=C/C=C/c1ccccc1[N+](=O)[O-])c1cccs1 | 39 | 0 | 0 | 0 | 0
NC(=O)CC(NC(=O)Cc1ccc(Br)cc1)c1ccc(NC2CCN(Cc3ccccc3)CC2)c([N+](=O)[O-])c1 (stereo unspecified) | 0 | 0 | 0 | 0 | 0
COc1ccc(NC(=O)/C(=C\c2ccc(OS(=O)(=O)c3ccc(C)cc3)cc2)NC(=O)c2ccccc2)cc1 | 0 | 0 | 0 | 0 | 40.2
Cc1ccc(CC(=O)NCc2cccnc2)cc1 | 67.4 | - | - | 0 | 0
Cc1ccccc1OC(=O)CSc1nnc(-c2ccc(F)cc2)o1 | - | - | - | 0 | 0
Cc1cccc(N/C=C/C(=O)c2cccs2)c1C | 0 | 0 | 0 | 0 | 0
CC(C)CCn1c(=O)c2sccc2n2c(CCCC(=O)NC3CCC(C)CC3)nnc12 (stereo unspecified) | - | - | - | 0 | 0
Cc1ccc(S(=O)(=O)C2(C(=O)Nc3ccc(Cl)c(C(F)(F)F)c3)CC2)cc1 | - | - | - | 0 | 0
O=C(N1CCOCC1)N1CCN(Cc2ccccc2)CC1 | 0 | 0 | 0 | 0 | 0
CCn1c(=O)n(-c2ccc3c(c2)OCO3)c2nc(-c3ccc(C(C)C)cc3)nc(C(N)=O)c21 | - | - | - | 0 | 0
Cc1c(Cl)cccc1NC(=O)CCS(=O)(=O)c1ccc2c(c1)CC(C)N2C(=O)C1CC1 (stereo unspecified) | - | - | - | 0 | 0
CC1CCC(N2CC(=O)N(C3CCCCC3)C(c3ccc(Cl)cc3)C2=O)CC1 (stereo unspecified) | - | - | - | 0 | 0
CC(=O)Nc1ccc(S(=O)(=O)N2CCC3(CC2)CC(=O)c2ccccc2O3)cc1 | 0 | 0 | 0 | 0 | 0
O=C(c1ccc(Cl)cc1)c1coc2ccc(O)cc12 | 34.7 | 0 | 0 | 0 | 0
COc1ccc(N(CC(=O)Nc2c(C)n(C)n(-c3ccccc3)c2=O)S(=O)(=O)c2ccc(C)cc2)cc1OC | 34.6 | 0 | 0 | 0 | 0
Cc1ccccc1CSc1nnc2[nH]c(=O)cc(C)n12 | - | - | - | 0 | 0
COCCCNC(=O)c1c(NC(=O)Cc2coc3cc(C)ccc23)sc2c1CCCC2 | - | - | - | 0 | 0
CCOC(=O)c1ccc(NC(=O)C2CCN(S(=O)(=O)Cc3ccccc3)CC2)cc1 | - | - | - | 0 | 0
Cc1cccc(Cc2c(C)nc3c(-c4ccccc4)c(C)[nH]n3c2=O)c1 | - | - | - | 0 | -
COc1ccc(/C=C/C(=O)NC(=S)NNC(=O)c2c(-c3ccccc3)noc2C)cc1 | 0 | 0 | 0 | 0 | 0
SMILES | D2 antag | D2 ag-1 | D2 PAM-1 | D2 ag-2 | D2 PAM-2
Cc1ccc(CNC(=O)CCc2nnc3n(C)c(=O)c4sccc4n23)cc1 | - | - | - | 0 | 0
Cc1cccc(CNC(=O)CN2C(=O)CCn3nc(-c4cn(C)c5ccccc45)cc32)c1 | - | - | - | 0 | 0
CCCCn1c(=O)c2oc3ccccc3c2n(Cc2cccc(F)c2)c1=O | - | - | - | 0 | 0
CCC(C(=O)Nc1cc(OC)c(NC(=O)c2ccccc2)cc1OC)c1ccccc1 (stereo unspecified) | 42 | 0 | 0 | 0 | 0
C=C(C)COc1ccc(-c2[nH]ncc2-c2ccccc2)c(O)c1 | 0 | 0 | 83.6 | 0 | 0
Cc1ccc2c(c1)C(C)CC(C)(C)N2C(=O)CN1CCN(C)CC1 (stereo unspecified) | 36 | 0 | 0 | 0 | 0
CCOC(=O)c1cc(-c2ccc(OC)cc2)n(CCC(=O)NC2CCCCC2)c1C | - | - | - | 0 | 0

High-throughput results: PubChem BioAssay, National Center for Advancing Translational Sciences (NCATS)
